Among the data in the supplement of paper PMC10849652 are log2 fold change values, retold here.

Of roughly 8,800 targets only a part is listed; those with a hit were picked by preference. About 0.5% of all pairs of compound and target were hits. Unmarked numbers belong to inactive results.

Holding throughout (test): log2 fold change, soluble protein after heating vs DMSO (PISA); higher = thermal stabilisation; K562 lysate, 10 uM; active = over 0.2 and 3.5 SD of the protein, either way, in both replicates (recomputed)
Compound in experiment [1]: NCC(=O)Nc1ccc(-n2nc(C(F)(F)F)cc2-c2ccc3c(ccc4ccccc43)c2)cc1
The gist of the method:
(§1)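 To prepare the extract, K562 pellets were dounce-homogenised in PBS pH 7.4 with 1 mM MgCl2, giving crude material at 1 mg/mL protein. This was treated with 10 μM compound for 30 min, then heated in aliquots for 3 min over 48°C-58°C before pooling and addition of NP-40 to 0.5% at 4°C. Centrifugation at 21,000xg for 90 min left soluble protein in the supernatant, which TMTpro 16plex LC-MS/MS quantified with equalised channel sums. Results are log-two fold changes in thermal stability compared with solvent controls, from duplicates.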

Compound in a further experiment: O=C(CCCCCCC(=O)Nc1ccccc1)NO [vorinostat]
The gist of the method:
as §1

Compound in a further experiment: O=C(O)c1ccc2c(c1)nc(Nc1cccc(Cl)c1)c1ccncc12 [silmitasertib]
An outline of the steps: as §1

Compound in experiment [2]: O=C1NC(=O)C(c2cnc3ccccn23)=C1c1cn2c3c(cc(F)cc13)CN(C(=O)N1CCCCC1)CC2
The gist of the method:
as §1

Compound in another experiment: c1cn2cc(-c3ccc4cn[nH]c4c3)nc(Nc3ccc(N4CCOCC4)cc3)c2n1 [entospletinib]
An outline of the steps:
as §1

Chain of UniProt Q6PIW4 (Q6PIW4 whole entry, looked up): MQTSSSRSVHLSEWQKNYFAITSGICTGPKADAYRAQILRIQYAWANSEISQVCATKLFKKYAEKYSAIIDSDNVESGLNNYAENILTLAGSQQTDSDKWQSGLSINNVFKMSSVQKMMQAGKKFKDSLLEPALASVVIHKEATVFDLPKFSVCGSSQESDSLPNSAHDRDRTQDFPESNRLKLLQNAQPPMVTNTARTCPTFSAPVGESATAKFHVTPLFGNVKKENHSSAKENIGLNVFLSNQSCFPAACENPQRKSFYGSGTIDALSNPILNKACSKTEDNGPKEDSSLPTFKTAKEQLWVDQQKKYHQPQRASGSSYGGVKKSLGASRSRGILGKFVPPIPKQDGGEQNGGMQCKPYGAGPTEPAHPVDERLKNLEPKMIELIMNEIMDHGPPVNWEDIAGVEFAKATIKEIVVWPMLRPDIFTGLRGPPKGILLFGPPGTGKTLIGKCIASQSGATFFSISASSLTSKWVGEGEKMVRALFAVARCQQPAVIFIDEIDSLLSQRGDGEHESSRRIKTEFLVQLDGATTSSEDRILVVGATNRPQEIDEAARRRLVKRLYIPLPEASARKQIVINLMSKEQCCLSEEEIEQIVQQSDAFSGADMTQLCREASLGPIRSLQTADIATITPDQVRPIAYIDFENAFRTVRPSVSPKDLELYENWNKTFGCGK
Chain of UniProt O75521 (O75521 whole entry, looked up): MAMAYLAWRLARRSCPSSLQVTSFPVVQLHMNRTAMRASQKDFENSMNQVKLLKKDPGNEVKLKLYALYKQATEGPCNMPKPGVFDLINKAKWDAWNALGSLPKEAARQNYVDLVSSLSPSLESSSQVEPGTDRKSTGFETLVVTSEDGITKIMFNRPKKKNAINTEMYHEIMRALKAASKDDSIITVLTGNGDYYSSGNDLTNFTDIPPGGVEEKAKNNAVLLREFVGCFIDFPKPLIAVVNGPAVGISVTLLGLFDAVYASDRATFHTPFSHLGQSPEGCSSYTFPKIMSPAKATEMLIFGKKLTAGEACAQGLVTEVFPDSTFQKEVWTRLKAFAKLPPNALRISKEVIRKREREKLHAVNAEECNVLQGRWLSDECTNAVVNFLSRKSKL
Chain of UniProt Q9BQS8 (Q9BQS8 whole entry, looked up): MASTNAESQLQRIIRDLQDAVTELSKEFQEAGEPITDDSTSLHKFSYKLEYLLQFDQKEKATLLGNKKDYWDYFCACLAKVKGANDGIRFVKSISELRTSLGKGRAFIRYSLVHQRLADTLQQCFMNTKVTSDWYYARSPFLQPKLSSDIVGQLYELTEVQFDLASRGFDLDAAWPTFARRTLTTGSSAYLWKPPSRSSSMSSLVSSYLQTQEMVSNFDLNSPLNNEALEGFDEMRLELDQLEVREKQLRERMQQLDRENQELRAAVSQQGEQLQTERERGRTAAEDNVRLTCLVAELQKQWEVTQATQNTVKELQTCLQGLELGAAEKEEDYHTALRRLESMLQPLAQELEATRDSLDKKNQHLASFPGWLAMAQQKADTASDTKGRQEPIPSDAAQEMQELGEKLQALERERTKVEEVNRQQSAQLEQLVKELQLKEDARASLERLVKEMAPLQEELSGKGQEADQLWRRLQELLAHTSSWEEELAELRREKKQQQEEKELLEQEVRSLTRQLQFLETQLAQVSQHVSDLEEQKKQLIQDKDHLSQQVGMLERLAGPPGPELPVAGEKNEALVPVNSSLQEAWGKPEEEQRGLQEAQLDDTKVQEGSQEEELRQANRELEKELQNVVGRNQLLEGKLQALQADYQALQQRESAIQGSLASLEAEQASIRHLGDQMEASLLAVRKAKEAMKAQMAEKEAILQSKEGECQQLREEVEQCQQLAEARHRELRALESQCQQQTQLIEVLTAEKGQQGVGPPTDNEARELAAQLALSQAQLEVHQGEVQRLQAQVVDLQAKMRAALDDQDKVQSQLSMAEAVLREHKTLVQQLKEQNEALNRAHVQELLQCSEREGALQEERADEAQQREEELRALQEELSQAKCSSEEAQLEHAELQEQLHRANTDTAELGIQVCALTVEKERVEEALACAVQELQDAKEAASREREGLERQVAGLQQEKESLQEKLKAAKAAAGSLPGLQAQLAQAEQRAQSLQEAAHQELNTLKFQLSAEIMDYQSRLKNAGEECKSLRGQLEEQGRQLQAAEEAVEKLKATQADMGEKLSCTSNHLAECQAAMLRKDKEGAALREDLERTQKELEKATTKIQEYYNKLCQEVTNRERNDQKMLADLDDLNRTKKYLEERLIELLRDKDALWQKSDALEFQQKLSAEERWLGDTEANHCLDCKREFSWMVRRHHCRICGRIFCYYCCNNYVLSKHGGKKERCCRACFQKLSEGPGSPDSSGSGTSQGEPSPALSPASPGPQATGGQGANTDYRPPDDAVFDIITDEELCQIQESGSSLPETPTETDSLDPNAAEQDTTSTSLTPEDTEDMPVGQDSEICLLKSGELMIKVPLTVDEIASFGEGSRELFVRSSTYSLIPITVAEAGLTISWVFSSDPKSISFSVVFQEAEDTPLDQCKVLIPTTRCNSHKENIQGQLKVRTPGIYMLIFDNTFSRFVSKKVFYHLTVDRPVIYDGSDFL
Chain of UniProt Q15125 (Q15125 whole entry, looked up): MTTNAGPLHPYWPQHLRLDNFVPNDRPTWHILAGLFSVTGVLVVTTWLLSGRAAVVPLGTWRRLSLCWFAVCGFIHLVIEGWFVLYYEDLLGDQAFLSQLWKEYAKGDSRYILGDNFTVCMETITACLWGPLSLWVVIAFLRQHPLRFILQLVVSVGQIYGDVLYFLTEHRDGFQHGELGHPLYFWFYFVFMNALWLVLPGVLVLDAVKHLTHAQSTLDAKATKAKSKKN
Chain of UniProt Q13144 (Q13144 whole entry, looked up): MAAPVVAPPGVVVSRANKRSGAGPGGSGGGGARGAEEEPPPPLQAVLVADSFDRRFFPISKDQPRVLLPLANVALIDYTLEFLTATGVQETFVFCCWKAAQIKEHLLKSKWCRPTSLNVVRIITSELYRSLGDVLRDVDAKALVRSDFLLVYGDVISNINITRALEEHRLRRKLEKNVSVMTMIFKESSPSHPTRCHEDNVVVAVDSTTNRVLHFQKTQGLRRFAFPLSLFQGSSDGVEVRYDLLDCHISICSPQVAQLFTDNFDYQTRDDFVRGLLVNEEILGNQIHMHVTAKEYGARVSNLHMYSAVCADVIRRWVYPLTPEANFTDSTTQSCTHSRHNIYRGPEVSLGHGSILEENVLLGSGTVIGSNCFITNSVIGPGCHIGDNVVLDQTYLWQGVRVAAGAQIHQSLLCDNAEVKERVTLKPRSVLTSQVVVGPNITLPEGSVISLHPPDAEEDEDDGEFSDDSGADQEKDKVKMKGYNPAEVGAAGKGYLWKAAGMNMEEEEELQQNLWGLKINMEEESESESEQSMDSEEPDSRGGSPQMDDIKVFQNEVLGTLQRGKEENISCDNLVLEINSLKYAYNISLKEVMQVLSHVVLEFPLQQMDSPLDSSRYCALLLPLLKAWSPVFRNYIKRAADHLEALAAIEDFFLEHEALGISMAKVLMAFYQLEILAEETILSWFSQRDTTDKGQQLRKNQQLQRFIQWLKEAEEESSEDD
Chain of UniProt P04406 (P04406 whole entry, looked up): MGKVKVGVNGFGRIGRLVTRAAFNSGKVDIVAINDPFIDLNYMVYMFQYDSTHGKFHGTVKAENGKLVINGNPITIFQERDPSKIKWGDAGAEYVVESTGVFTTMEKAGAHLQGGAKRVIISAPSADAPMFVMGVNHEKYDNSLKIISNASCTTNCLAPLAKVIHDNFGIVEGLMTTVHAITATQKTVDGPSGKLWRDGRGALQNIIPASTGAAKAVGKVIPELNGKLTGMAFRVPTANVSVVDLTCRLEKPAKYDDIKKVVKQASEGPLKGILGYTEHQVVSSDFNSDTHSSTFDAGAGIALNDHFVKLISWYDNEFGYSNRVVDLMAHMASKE
Chain of UniProt Q8N9F7 (Q8N9F7 whole entry, looked up): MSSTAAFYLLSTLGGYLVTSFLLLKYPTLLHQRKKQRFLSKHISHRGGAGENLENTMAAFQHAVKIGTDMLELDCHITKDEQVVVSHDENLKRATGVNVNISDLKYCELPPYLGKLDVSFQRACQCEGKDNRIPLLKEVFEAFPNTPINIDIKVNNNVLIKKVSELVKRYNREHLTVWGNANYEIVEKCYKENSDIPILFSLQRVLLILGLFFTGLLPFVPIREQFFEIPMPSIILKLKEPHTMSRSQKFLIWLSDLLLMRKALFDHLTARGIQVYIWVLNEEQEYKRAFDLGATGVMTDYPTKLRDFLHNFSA
Chain of UniProt Q13409 (Q13409 whole entry, looked up): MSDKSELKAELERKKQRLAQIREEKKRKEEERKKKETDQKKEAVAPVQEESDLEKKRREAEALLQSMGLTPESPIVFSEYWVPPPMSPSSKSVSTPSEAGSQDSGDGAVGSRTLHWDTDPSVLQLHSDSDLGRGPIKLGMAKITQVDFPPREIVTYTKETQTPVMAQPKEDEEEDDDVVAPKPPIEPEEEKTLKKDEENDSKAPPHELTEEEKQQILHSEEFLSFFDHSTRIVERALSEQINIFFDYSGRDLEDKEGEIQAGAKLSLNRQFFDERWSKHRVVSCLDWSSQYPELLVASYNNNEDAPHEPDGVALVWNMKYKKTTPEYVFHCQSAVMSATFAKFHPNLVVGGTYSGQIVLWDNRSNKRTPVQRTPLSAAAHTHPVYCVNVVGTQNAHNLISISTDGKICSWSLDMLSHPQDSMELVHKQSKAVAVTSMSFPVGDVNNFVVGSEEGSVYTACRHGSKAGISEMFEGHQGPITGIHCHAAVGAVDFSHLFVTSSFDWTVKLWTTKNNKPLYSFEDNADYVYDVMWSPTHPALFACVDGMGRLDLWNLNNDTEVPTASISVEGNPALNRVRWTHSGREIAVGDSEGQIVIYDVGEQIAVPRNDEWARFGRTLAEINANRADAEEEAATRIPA
Chain of UniProt Q8WWZ3 (Q8WWZ3 whole entry, looked up): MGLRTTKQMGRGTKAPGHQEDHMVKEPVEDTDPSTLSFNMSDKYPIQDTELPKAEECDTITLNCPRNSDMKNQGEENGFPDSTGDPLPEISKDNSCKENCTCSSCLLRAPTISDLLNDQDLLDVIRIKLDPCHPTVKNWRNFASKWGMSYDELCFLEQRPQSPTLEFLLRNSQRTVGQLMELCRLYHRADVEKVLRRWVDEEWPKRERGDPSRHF

In the case of GDPD1 (UniProt Q8N9F7), the log2 fold change was -0.137 in experiment [1]; 0.056 in the experiment with vorinostat; 0.033 with silmitasertib; 0.177 in experiment [2]; -0.092 in the experiment with entospletinib.

Consider DYNC1I2 isoform 5 (UniProt Q13409), for which the log2 fold change in experiment [1] is 0.009; in the experiment with vorinostat, 0.126; with silmitasertib, 0.03; in experiment [2] it was -0.005; with entospletinib, -0.007.

Consider ENGASE (UniProt Q8NFI3), for which the log2 fold change in experiment [1] was -0.01; with vorinostat, -0.337 (active); with silmitasertib it was 0.05; in experiment [2], -0.013; with entospletinib it was -0.004.

For EBP (UniProt Q15125), the log2 fold change was 0.134 in experiment [1]; 0.1 with vorinostat; -0.033 with silmitasertib; 0.097 in experiment [2]; 0.013 with entospletinib.

Regarding DUS2 (UniProt Q9NX74), the log2 fold change in experiment [1] is -0.01; in the experiment with vorinostat, -0.014; with silmitasertib, 0.555 (active); in experiment [2], -0.037; with entospletinib, -0.042.

In the case of EEFSEC (UniProt P57772), the log2 fold change in experiment [1] is -0.022; in the experiment with vorinostat it was -0.325 (active); with silmitasertib, 0.052; in experiment [2], -0.012; in the experiment with entospletinib it was -0.009.

ERBIN isoform 8 (UniProt Q96RT1): the log2 fold change in experiment [1] was -0.016; in the experiment with vorinostat, -0.008; in the experiment with silmitasertib it was -0.001; in experiment [2], -0.017; in the experiment with entospletinib, -0.002.

Consider FBRSL1, A0A3B3IRR3, for which the log2 fold change in experiment [1] is 0.043; in the experiment with vorinostat, 0.142; with silmitasertib, -0.013; in experiment [2], 0.069; in the experiment with entospletinib it was -0.087.

With FYCO1 isoform 4 (UniProt Q9BQS8), the log2 fold change was -0.002 in experiment [1]; -0.002 with vorinostat; 0.047 in the experiment with silmitasertib; 0.033 in experiment [2]; -0.002 with entospletinib.

Consider EIF2B5 (UniProt Q13144), for which the log2 fold change in experiment [1] is 0.013; with vorinostat it was -0.227 (active); with silmitasertib it was -0.009; in experiment [2], -0.029; with entospletinib, 0.013.

As to G6PD isoform 2 (UniProt P11413), the log2 fold change was 0.008 in experiment [1]; -0.46 (active) in the experiment with vorinostat; -0.008 with silmitasertib; -0.003 in experiment [2]; 0.032 with entospletinib.

Regarding GAPDH (UniProt P04406), the log2 fold change in experiment [1] was 0; with vorinostat it was 0.309 (active); with silmitasertib it was -0.033; in experiment [2], 0.014; in the experiment with entospletinib, 0.003.

Regarding FAM114A2 (UniProt Q9NRY5), the log2 fold change in experiment [1] was -0.056; with vorinostat it was 0.262; with silmitasertib it was -0.015; in experiment [2], -0.034; in the experiment with entospletinib, 0.

Take FIGNL1 (UniProt Q6PIW4): the log2 fold change in experiment [1] is -0.016; with vorinostat it was -0.484 (active); with silmitasertib it was 0.045; in experiment [2], 0; in the experiment with entospletinib, 0.05.

For the target EEF1AKNMT (UniProt Q8N6R0), the log2 fold change in experiment [1] was -0.004; with vorinostat, -0.414 (active); with silmitasertib it was 0.076; in experiment [2], -0.005; with entospletinib, 0.026.

Take ESPL1 (UniProt Q14674): the log2 fold change in experiment [1] is 0.027; in the experiment with vorinostat, -0.21; in the experiment with silmitasertib, 0.098; in experiment [2], 0.057; with entospletinib, -0.066.

With EDARADD (UniProt Q8WWZ3), the log2 fold change in experiment [1] was 0.022; with vorinostat, -0.168; in the experiment with silmitasertib, 0.02; in experiment [2] it was -0.05; with entospletinib it was -0.057.

Take ECI2 (UniProt O75521): the log2 fold change was 0.08 in experiment [1]; 0.146 in the experiment with vorinostat; 0.022 in the experiment with silmitasertib; 0.284 (active) in experiment [2]; -0.033 with entospletinib.

With EP400 isoform 5 (UniProt Q96L91), the log2 fold change in experiment [1] was -0.047; with vorinostat, -0.279 (active); in the experiment with silmitasertib it was 0.024; in experiment [2], -0.025; with entospletinib, -0.021.

Regarding FNBP1L (UniProt Q5T0N5), the log2 fold change in experiment [1] is 0.001; with vorinostat it was -0.373 (active); in the experiment with silmitasertib, 0.102; in experiment [2], -0.041; with entospletinib, 0.017.

Take FAT2 (UniProt Q9NYQ8): the log2 fold change in experiment [1] is 0.393; with vorinostat, 0.001; with silmitasertib, 0.098; in experiment [2] it was 0.178; in the experiment with entospletinib, 0.162.

With EXOC2 (UniProt Q96KP1), the log2 fold change was -0.012 in experiment [1]; -0.361 (active) in the experiment with vorinostat; 0.031 with silmitasertib; 0.022 in experiment [2]; 0.024 with entospletinib.
